Measured values published in PubChem BioAssay (NCI).
Values joined by “and” are separate entries in the source; they are usually repeats but may differ in a detail not shown here. Identical values can stand only once. Compounds without any hit were thinned out: in the full panel of roughly 83,000, 20% have a hit.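 Single-concentration screen, 48 h exposure, 96-well plates. Endpoint: percent growth. Below 10 = active.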 A number with no mark means an inactive call. Active and inactive are the calls of the source.

Columns and labels:
Experiment in all cases: NCI-60 one-dose screen, 48 h (100 = growth as untreated, 0 = no growth, -100 = all killed)
NCI-H23 lung = conditions: 10 µM unless noted
NCI-H226 lung = conditions: 10 µM unless noted
NCI-H322M lung = conditions: 10 µM unless noted
HOP-62 NSCLC = conditions: 10 µM unless noted
NCI-H460 lung = conditions: 10 µM unless noted
NCI-H522 lung = conditions: 10 µM
A549/ATCC NSCLC = conditions: 10 µM unless noted
786-0 renal = conditions: 10 µM unless noted
COLO 205 colon = conditions: 10 µM unless noted
DU-145 prostate = conditions: 10 µM unless noted
K-562 leukemia = conditions: 10 µM unless noted
MALME-3M melanoma = conditions: 10 µM unless noted
MDA-MB-231 breast = conditions: 10 µM unless noted
RXF 393 renal = conditions: 10 µM unless noted
SF-268 CNS = conditions: 10 µM unless noted
SF-295 CNS = conditions: 10 µM unless noted
SF-539 CNS = conditions: 10 µM unless noted
UACC-257 melanoma = conditions: 10 µM unless noted
M14 melanoma = conditions: 10 µM unless noted
HOP-92 NSCLC = conditions: 10 µM

| SMILES | growth (NCI-H23 lung) | growth (NCI-H226 lung) | growth (NCI-H322M lung) | growth (HOP-62 NSCLC) | growth (NCI-H460 lung) | growth (NCI-H522 lung) | growth (A549/ATCC NSCLC) | growth (786-0 renal) | growth (COLO 205 colon) [%] | growth (DU-145 prostate) | growth (K-562 leukemia) | growth (MALME-3M melanoma) | growth (MDA-MB-231 breast) | growth (RXF 393 renal) | growth (SF-268 CNS) | growth (SF-295 CNS) | growth (SF-539 CNS) | growth (UACC-257 melanoma) | growth (M14 melanoma) | growth (HOP-92 NSCLC) [%] |
| --- | --- | --- | --- | --- | --- | --- | --- | --- | --- | --- | --- | --- | --- | --- | --- | --- | --- | --- | --- | --- |
| COc1ccc2cc1Oc1ccc(cc1)C[C@H]1c3cc(c(OC)cc3CCN1C)Oc1c(OC)c(OC)cc3c1[C@H](C2)N(C)CC3 | 92.7% | 113% | 52.6% | 17.7% | 44.9% | 1.42% (active) | 39.6% | 46.3% | 44.8 | 53.1% | -75.4% (active) | 16.3% | 8.45% (active) | 47.2% | 78.2% | 71.8% | -74.4% (active) | 46.2% | -78.8% (active) |  |
| Nc1nc(N)c2[nH]cnc2n1 | 88.6% | 102% | 111% | 88.7% | 96.2% | 50.6% | 80.2% | 91.8% | 97.6 | 73.1% | 76.5% | 125% | 99.3% |  | 83.8% | 84.7% | 92.8% | 56.1% | 88.2% | 78.5 |
| NN1CCOC(c2ccccc2)C1 (stereo not given) | 104% | 99.4% | 97.7% | 99.6% | 115% | 125% | 104% | 103% | 107 | 102% | 10.3% |  | 99.1% | 101% | 99.6% | 118% | 100% | 103% | 90.9% |  |
| Nc1ccc2c(O)cc(S(=O)(=O)O)cc2c1 | 93.8% and 96.2% | 96% and 91.9% | 103% and 119% | 86.1% and 92.4% | 98.4% and 102% | 106% and 88.1% | 105% and 92.1% | 98.9% and 105% |  | 114% and 110% | 93% and 96.7% | 122% and 111% | 107% and 106% | 110% and 89.3% | 118% and 101% | 99.5% | 87.2% and 96% | 101% and 94.3% | 98.7% | 80.9 |
| CCOC(=O)c1c(C)cc(=O)oc1C | 101% | 96.8% | 110% | 97.2% | 110% | 115% |  | 103% | 116 | 114% | 89% | 87.7% | 96.3% | 109% | 106% |  | 107% | 101% | 98% | 80.7 |
| COc1ccc(Nc2ccc3ccccc3c2)cc1 | 81.5% | 81% |  | 67.9% | 94.1% |  |  | 84.3% | 94 | 83.2% | 31.6% |  | 77.9% | 58.6% | 81.2% | 79.6% | 93.1% |  | 72.9% |  |
| Cl | 97.5% | 105% |  |  | 107% |  | 103% | 104% | 115 | 119% |  | 116% | 115% | 117% | 116% | 99.2% | 111% | 105% | 107% |  |
| Oc1ccc(Cc2ccccc2Cl)c(O)c1 | 89.5% |  | 86.5% | 91.9% | 101% | 94.7% | 98.8% | 102% | 106 |  | 91.5% |  | 71.7% | 83.9% |  |  | 93.9% | 93.2% | 99.1% | 89.4 |
| Cc1ccc(S(=O)(=O)c2ccccc2)cc1 | 54.5% | 85.6% | 57.1% | 44.2% | 20.7% |  | 41.7% |  | 18.4 | 26.3% | 23.2% | 66.6% | 50% | 39.3% | 47.9% | 2.7% (active) | 28.7% | 8.5% (active) | 15.4% | 58.7 |
| C/C(=C\c1ccccc1)c1ccccn1 | 107% | 90.9% | 96.8% | 105% | 105% | 109% | 115% | 104% | 114 | 112% | 105% | 102% | 91% |  | 99.3% | 113% | 98.1% | 105% | 108% | 105 |
| CCCCCCCCCCCCCCCc1ccc(N)c(OC2OC(CO)C(O)C(O)C2O)c1 (stereo not given) | 80.9% | 96.4% | 77.1% | 73.9% | 102% | -63.5% (active) | 86% | 81.7% |  | 119% | 83.4% | 22.5% | 70% |  | 99% | 92.2% | 93.4% | 51.5% | 82.5% | 82 |
| Cc1cc(-c2cc(C)c(O)c(C)c2)cc(C)c1O | 87.3% | 96.2% | 93.7% | 73.9% | 102% | 63.3% | 90.2% |  | 115 | 104% | 31.9% | 75% | 75.6% | 63.5% | 92.9% | 86.1% | 84.9% | 92% | 71.6% | 77.1 |
| Nc1ncnc2c1ncn2C1OC(COP(=O)(O)O)C(O)C1O (stereo not given) | 110% | 113% |  | 115% |  | 114% | 114% | 105% | 130 | 120% | 119% |  | 102% | 131% | 126% |  | 105% | 110% | 111% | 103 |
| c1ccc(-c2nc3ccccc3s2)cc1 | 88.2% |  | 81.1% | 76.3% | 97.5% |  | 105% | 105% | 110 | 113% | 102% | 97.5% | 68.5% | 106% | 95% | 97.9% | 96% | 98.5% | 97.3% | 82.4 |
